Assay results: PubChem BioAssay (Tox21)
Results filed as inconclusive are left out. The source made the active and inactive calls. Unless noted, calls come from the whole dose curve.

What was measured:
[1] = qHTS assay to identify small molecule agonists of the peroxisome proliferator-activated receptor delta (PPARd) signaling pathway - cell viability counter screen (AID 743211; active = well fitted curve in the direction sought with a large enough effect in the repeat runs; an effect the other way counts as inactive or inconclusive; note: % is set by controls: 0 for no effect and ±100 for the full control effect; nearly all actives have a fitted effect of over 55% in size)
In short: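 Viability was measured as CellTiter-Glo luminescence (30 min, room temperature) in the same wells as the beta-lactamase readout. GeneBLAzer PPARd UAS-bla HEK293H cells received compound after 5 h plating and were incubated 17 h at 37 C.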

[2] = target: Peroxisome proliferator-activated receptor delta (Homo sapiens) (UniProt Q03181); experiment: qHTS assay to identify small molecule agonists of the peroxisome proliferator-activated receptor delta (PPARd) signaling pathway (AID 743212); note: % is set by controls: 0 for no effect and ±100 for the full control effect
In short: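 A PPARd-bla HEK293H line with beta-lactamase under an Upstream Activator Sequence is treated with compounds at 37 C. Substrate loading for 2 h at room temperature precedes the fluorescence measurement.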

[3] = qHTS assay to identify small molecule antagonists of the peroxisome proliferator-activated receptor delta (PPARd) signaling pathway - cell viability counter screen (AID 743213; active = well fitted curve in the direction sought with a large enough effect in the repeat runs; an effect the other way counts as inactive or inconclusive; note: % is set by controls: 0 for no effect and ±100 for the full control effect; nearly all actives have a fitted effect of over 50% in size)
In short: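 Luminescence from CellTiter-Glo, added after the bla read and incubated 30 min at room temperature, gives viability of HEK293H PPARd-bla cells exposed to compounds for 17 h at 37 C with 300 nM L165041.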

[4] = target: Peroxisome proliferator-activated receptor delta (Homo sapiens) (UniProt Q03181); experiment: qHTS assay to identify small molecule antagonists of the peroxisome proliferator-activated receptor delta (PPARd) signaling pathway (AID 743215; active = well fitted inhibition curve with a large enough effect in the signal ratio in the repeat runs, not every such curve was filed as active; the % refers to the signal ratio;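 note: cells stimulated with agonist L165041 at 300 nM final during compound exposure; series mostly up to about 62 µM; % is set by controls: 0 for no effect and ±100 for the full control effect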)
In short: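 PPARd-bla HEK293H cells (UAS-bla reporter) preincubated 5 h, then given compound plus 300 nM final L165041 agonist for 17 h at 37 C. Beta-lactamase activity read by LiveBLAzer B/G FRET substrate fluorescence after 2 h at room temperature.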

[5] = qHTS assay to identify small molecule agonists of the farnesoid-X-receptor (FXR) signaling pathway - cell viability counter screen (AID 743218; active = well fitted curve in the direction sought with a large enough effect in the repeat runs; an effect the other way counts as inactive or inconclusive; note: % is set by controls: 0 for no effect and ±100 for the full control effect; nearly all actives have a fitted effect of over 45% in size)
In short: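 FXR-UAS-bla HEK 293T cells exposed to compounds for 16 h at 37C. Cytotoxicity read in the same wells by CellTiter-Glo luminescence after 30 min at room temperature, following the beta-lactamase FRET read.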

[6] = qHTS assay to identify small molecule antagonists of the farnesoid-X-receptor (FXR) signaling pathway - cell viability counter screen (AID 743221; active = well fitted cell-killing curve with a large enough effect in the repeat runs, not every such curve was filed as active; note: % is set by controls: 0 for no effect and ±100 for the full control effect; nearly all actives have a fitted effect of over 50% in size)
In short: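 Cytotoxicity counter screen run in the FXR-bla reporter wells: HEK 293T cells exposed to compound with 50 uM (final) chenodeoxycholic acid for 16 h, 37 C, then viability measured by CellTiter-Glo luminescence after 30 min, room temperature.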

[7] = target: Vitamin D3 receptor (Homo sapiens) (UniProt P11473); experiment: qHTS assay to identify small molecule agonists of the vitamin D receptor (VDR) signaling pathway (AID 743222); note: % is set by controls: 0 for no effect and ±100 for the full control effect
In short: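 VDR-bla cells plated 4 h at 37 C, then exposed to compounds for 16 h at 37 C. Beta-lactamase reporter activity measured by fluorescence after 2 h room-temperature loading with LiveBLAzer B/G FRET substrate.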

[8] = target: Vitamin D3 receptor (Homo sapiens) (UniProt P11473); experiment: qHTS assay to identify small molecule antagonists of the vitamin D receptor (VDR) signaling pathway (AID 743223; active = well fitted inhibition curve with a large enough effect in the signal ratio in the repeat runs, not every such curve was filed as active; the % refers to the signal ratio; note: % is set by controls: 0 for no effect and ±100 for the full control effect)
In short: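 Antagonist mode: compound added to VDR-bla cells alongside agonist 1alpha,25-dihydroxyvitamin D3 (3 nM final), incubation 16 h at 37C. Read-out is LiveBLAzer FRET fluorescence, 2 h at room temperature.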

[9] = qHTS assay to identify small molecule agonists of the vitamin D receptor (VDR) signaling pathway - cell viability counter screen (AID 743224; active = well fitted curve in the direction sought with a large enough effect in the repeat runs; an effect the other way counts as inactive or inconclusive; note: series mostly up to about 63 µM; % is set by controls: 0 for no effect and ±100 for the full control effect; nearly all actives have a fitted effect of over 50% in size)
In short: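 VDR-bla cells, 4 h after plating, exposed to compounds for 16 h at 37C; viability then read in the same wells as CellTiter-Glo luminescence after 30 min at room temperature, following the bla FRET read.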

[10] = qHTS assay to identify small molecule antagonists of the vitamin D receptor (VDR) signaling pathway - cell viability counter screen (AID 743225; active = well fitted curve in the direction sought with a large enough effect in the repeat runs; an effect the other way counts as inactive or inconclusive; note: % is set by controls: 0 for no effect and ±100 for the full control effect; nearly all actives have a fitted effect of over 50% in size)
In short: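 Cytotoxicity counter screen read by CellTiter-Glo luminescence (30 min, room temperature) in the same wells as the VDR-bla antagonist readout. HEK 293T VDR-UAS-bla cells had 16 h at 37C with compound and 3 nM (final) 1-alpha,25-dihydroxyvitamin D3, then 2 h with FRET substrate.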

[11] = qHTS assay to identify small molecule agonists of the NFkB signaling pathway (AID 1159509; active = well fitted curve in the direction sought with a large enough effect in the signal ratio in the repeat runs, not every such curve was filed as active; the % refers to the signal ratio)
In short: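 ME-180 NFkB-bla, 2,000 cells/well, overnight plating; cpd pinned in DMSO, 5 h 37 C; B/G FRET substrate 1.5 h RT; ex 405, em 460/530 nm.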

[12] = qHTS assay to identify small molecule agonists of the NFkB signaling pathway - cell viability counter screen (AID 1159515); note: series mostly up to about 61 µM; % is set by controls: 0 for no effect and ±100 for the full control effect; nearly all actives have a fitted effect of over 55% in size
In short: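 NFkB-bla ME-180 cells, 2,000/well, plated overnight at 37 C; compound added for 5 hr at 37 C. Viability read in the same wells as the bla reporter, by CellTiter-Glo luminescence after 30 min at room temperature.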

[13] = qHTS assay to identify small molecule agonists of the endoplasmic reticulum stress response signaling pathway (AID 1159516; active = well fitted activation curve with a large enough effect in the signal ratio in the repeat runs, not every such curve was filed as active; the % refers to the signal ratio; note: % is set by controls: 0 for no effect and ±100 for the full control effect)
In short: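 CellSensor ESRE-bla HeLa cells, 1,500 per well, plated overnight, then exposed to compounds for 5 hr at 37 C. Beta-lactamase reporter read with LiveBLAzer B/G FRET substrate after 2 hr at room temperature, 405 nm excitation, 460 and 530 nm emission.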

[14] = qHTS assay to identify small molecule agonists of the endoplasmic reticulum stress response signaling pathway - cell viability counter screen (AID 1159517)
In short: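 CellTiter-Glo was added to wells already read for beta-lactamase FRET, and luminescence was recorded 30 min later. Cells: ESRE-bla HeLa, 1,500 per well, compound exposure 5 hr at 37 C.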

[15] = target: Nuclear receptor ROR-gamma (Homo sapiens) (UniProt P51449); experiment: qHTS assay to identify small molecule antagonists of the retinoid-related orphan receptor gamma (ROR-gamma) signaling pathway (AID 1159521; active = well fitted curve in the direction sought with a large enough effect in the repeat runs; an effect the other way counts as inactive or inconclusive)
In short: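 Antagonist read-out: drop in luminescence (ONE-Glo) from an RORE-LUC reporter in CHO cells with doxycycline-inducible ROR-gamma; 2 hr compound pretreatment, 1 uM doxycycline, 16 hr incubation at 37 C.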

[16] = qHTS assay to identify small molecule agonists of the AP-1 signaling pathway - cell viability counter screen (AID 1159525); note: nearly all actives have a fitted effect of over 55% in size
In short: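 ME-180 AP-1-bla, 2500 cells/well, Opti-MEM + 0.5% dialyzed FBS; overnight 37 °C; cpd 15-pt titration, 5 h 37 °C; CellTiter-Glo 30 min RT; luminescence read; normalised to TOAB and DMSO controls.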

[17] = qHTS assay to identify small molecule agonists of the AP-1 signaling pathway (AID 1159526); note: % is set by controls: 0 for no effect and ±100 for the full control effect
[18] = qHTS assay to identify small molecule antagonists of the retinoid-related orphan receptor gamma (ROR-gamma) signaling pathway - cell viability counter screen (AID 1159520; active = well fitted curve in the direction sought with a large enough effect in the repeat runs; an effect the other way counts as inactive or inconclusive)
In short: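 Tet-on ROR gamma CHO cells (1,000/well) were plated 4 hr, given compounds in DMSO for 2 hr at 37 C, then induced with 1 uM final doxycycline for 16 hr. Viability was read as ATP by CellTiter-Glo luminescence after 30 min.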

[19] = target: Bile acid receptor (Homo sapiens) (UniProt Q96RI1); experiment: qHTS assay to identify small molecule antagonists of the farnesoid-X-receptor (FXR) signaling pathway (AID 743217; active = well fitted inhibition curve with a large enough effect in the signal ratio in the repeat runs, not every such curve was filed as active; the % refers to the signal ratio; note: % is set by controls: 0 for no effect and ±100 for the full control effect)
In short: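 FXR-UAS-bla HEK 293T cells (beta-lactamase reporter) given compound plus chenodeoxycholic acid (50 uM final), 16 h at 37C. LiveBLAzer B/G FRET substrate added for 2 h at room temperature; fluorescence read.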

[20] = target: Bile acid receptor (Homo sapiens) (UniProt Q96RI1); experiment: qHTS assay to identify small molecule agonists of the farnesoid-X-receptor (FXR) signaling pathway (AID 743220; active = well fitted activation curve with a large enough effect in the signal ratio in the repeat runs, not every such curve was filed as active; the % refers to the signal ratio; note: % is set by controls: 0 for no effect and ±100 for the full control effect)
In short: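 Beta-lactamase reporter under UAS control in GeneBLAzer FXR HEK 293T cells (5000/well) measured with LiveBLAzer FRET substrate after 2 h at room temperature. Compound exposure lasted 16 h at 37C.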

Chain of Bile acid receptor (Homo sapiens) (Q96RI1 whole entry, looked up): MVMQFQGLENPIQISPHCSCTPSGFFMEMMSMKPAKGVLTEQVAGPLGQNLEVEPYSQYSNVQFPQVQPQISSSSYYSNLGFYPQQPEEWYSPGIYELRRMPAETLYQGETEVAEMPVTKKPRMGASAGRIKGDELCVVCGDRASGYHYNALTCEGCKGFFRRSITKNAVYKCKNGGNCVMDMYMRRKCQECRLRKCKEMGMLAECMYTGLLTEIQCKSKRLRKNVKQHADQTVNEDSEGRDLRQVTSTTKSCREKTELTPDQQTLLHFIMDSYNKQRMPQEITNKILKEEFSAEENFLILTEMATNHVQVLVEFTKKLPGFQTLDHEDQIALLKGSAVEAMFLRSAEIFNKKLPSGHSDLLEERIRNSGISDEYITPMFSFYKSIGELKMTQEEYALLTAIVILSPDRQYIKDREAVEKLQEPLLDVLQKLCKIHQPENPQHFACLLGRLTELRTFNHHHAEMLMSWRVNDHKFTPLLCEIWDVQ
Chain of Vitamin D3 receptor (Homo sapiens) (P11473 whole entry, looked up): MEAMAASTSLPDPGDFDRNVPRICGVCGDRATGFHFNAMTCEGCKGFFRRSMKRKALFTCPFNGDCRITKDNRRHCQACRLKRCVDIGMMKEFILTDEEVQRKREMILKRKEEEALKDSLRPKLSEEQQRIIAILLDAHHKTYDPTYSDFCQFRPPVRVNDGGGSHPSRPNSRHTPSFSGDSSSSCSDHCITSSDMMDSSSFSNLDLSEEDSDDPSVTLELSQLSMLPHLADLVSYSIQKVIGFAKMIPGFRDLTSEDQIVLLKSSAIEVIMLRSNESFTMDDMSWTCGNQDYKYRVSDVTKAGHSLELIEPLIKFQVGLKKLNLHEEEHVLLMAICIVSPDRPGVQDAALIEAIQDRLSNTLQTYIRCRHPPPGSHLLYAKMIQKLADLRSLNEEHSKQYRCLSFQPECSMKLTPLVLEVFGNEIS
Chain of Peroxisome proliferator-activated receptor delta (Homo sapiens) (Q03181 whole entry, looked up): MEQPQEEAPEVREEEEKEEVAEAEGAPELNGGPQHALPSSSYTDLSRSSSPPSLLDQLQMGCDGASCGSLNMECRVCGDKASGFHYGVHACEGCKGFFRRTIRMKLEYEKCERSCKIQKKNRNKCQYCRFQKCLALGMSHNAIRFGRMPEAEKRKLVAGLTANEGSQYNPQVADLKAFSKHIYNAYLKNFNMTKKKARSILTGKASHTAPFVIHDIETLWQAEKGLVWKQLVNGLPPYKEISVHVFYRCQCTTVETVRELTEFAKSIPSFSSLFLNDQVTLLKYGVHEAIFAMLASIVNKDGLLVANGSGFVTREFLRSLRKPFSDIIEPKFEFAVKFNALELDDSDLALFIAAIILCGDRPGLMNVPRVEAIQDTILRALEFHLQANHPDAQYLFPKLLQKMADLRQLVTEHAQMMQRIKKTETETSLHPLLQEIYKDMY

O=C(O)c1ccc2[nH]cc(CCCCN3CC=C(c4ccccc4)CC3)c2c1
inactive: Potency [1] | outcome [2] | outcome [3] | outcome [4] | Potency [5] | outcome [6] | outcome [7] | outcome [8] | Potency [9] | outcome [10] | outcome [11] | outcome [12] | outcome [13] | Potency [14] | Potency [15] | Potency [16] | outcome [17]

CNCC(=O)c1ccc(O)c(O)c1
inactive: Potency [5] | outcome [6] | outcome [7] | outcome [11] | outcome [12] | outcome [13] | Potency [14] | Potency [18] | Potency [16] | outcome [17]

[As]#[In]
inactive: Potency [1] | outcome [3] | Potency [5] | outcome [6] | Potency [9] | outcome [10] | outcome [11] | outcome [12] | outcome [13] | Potency [14] | Potency [15] | Potency [16] | outcome [17]

CC(=O)CCc1ccc2c(c1)OCO2
inactive: Potency [1] | outcome [2] | outcome [3] | outcome [4] | Potency [19] | Potency [5] | outcome [20] | outcome [6] | outcome [10] | outcome [11] | outcome [12] | Potency [14] | Potency [18] | Potency [15] | Potency [16] | outcome [17]

COC(=O)C(C)Oc1ccc(Oc2ccc(Cl)cc2Cl)cc1 (stereo unspecified)
inactive: Potency [1] | outcome [2] | outcome [3] | outcome [4] | Potency [19] | Potency [5] | outcome [20] | outcome [6] | outcome [7] | outcome [8] | Potency [9] | outcome [10] | outcome [11] | outcome [12] | outcome [13] | Potency [14] | Potency [15] | Potency [16] | outcome [17]

C1CCC(C2CCCCC2)CC1
inactive: outcome [3] | outcome [4] | Potency [19] | outcome [20] | outcome [7] | outcome [8] | outcome [11] | outcome [12] | outcome [13] | Potency [14] | Potency [18] | Potency [16] | outcome [17]

CC1=C(C(=O)O)N2C(=O)[C@@H](N)[C@H]2SC1
inactive: Potency [1] | outcome [2] | outcome [3] | outcome [4] | Potency [5] | outcome [6] | outcome [8] | Potency [9] | outcome [11] | outcome [12] | outcome [13] | Potency [14] | activity change, negative = inhibition [15] 27.3% [at 19 µM] | viability change, negative = cytotoxic [16] 19.2% [at 15.8 µM] | activation [17] -1.04% [at 15.8 µM]

CCN(Cc1ccc(Cl)nc1)/C(=C/[N+](=O)[O-])NC
inactive: Potency [1] | outcome [2] | outcome [3] | outcome [4] | outcome [6] | outcome [7] | outcome [8] | Potency [9] | outcome [10] | outcome [11] | outcome [12] | outcome [13] | Potency [14] | Potency [15] | Potency [16] | outcome [17]

CCC(=O)c1ccccc1
inactive: Potency [1] | outcome [2] | outcome [4] | Potency [19] | Potency [5] | outcome [20] | outcome [6] | outcome [7] | outcome [8] | Potency [9] | outcome [11] | outcome [12] | outcome [13] | Potency [14] | Potency [15] | Potency [16] | outcome [17]
